Pf growth 96h = inhibits malaria parasite growth, 96 h. 6.9% of 320,000 active. P. falciparum luciferase reporter growth, 96 h. Potency, µM (titrated, usually from 28.7 µM), hits mostly inhibitors
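Compounds incubated with erythrocytes infected by luciferase-expressing P. falciparum (2% hematocrit, 0.05% parasitemia final) for 96 hours, 37 C in 5% CO2. Growth inhibition scored as decreased luciferase luminescence.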
HCMV inh = blocks human cytomegalovirus replication; activity change, negative = inhibition, % at 57.5 µM; 4.5% of 410,000 active; HFF cells, HCMV-luciferase reporter, 72 h; active compounds read low; AID 1259415; in the data active means activity change below about -60%; inconclusive means no clear call, values can overlap the other calls; inactive means above about -39%
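Two compound doses tested in HFFs infected with HCMV-luciferase, MOI 1 PFU/cell, 72 h at 37C. Lysate luminescence read with OneGlo; data normalized against buffer-only and 10uM Salinomycin inhibitor controls.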
Pf growth 48h = P. falciparum growth inhibition at 48 hours (one generation) | Potency, µM (top dose mostly 28.7 µM), actives largely listed as inhibitors | 5.9% of 310,000 active | P. falciparum luciferase growth in erythrocytes, 48 h
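Read-out is firefly luciferase luminescence from an integrated reporter in P. falciparum, so falling signal marks reduced parasite growth. Infected erythrocytes were at 2% hematocrit and 0.1% parasitemia (final) in Albumax-supplemented RPMI 1640.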
Shiga toxin inh = blocks Shiga toxin action in Vero cells; Vero cells, Shiga toxin protein synthesis inhibition reporter; 9.2% of 290,000 active; AID 2315; inhibition, % at 38.7 µM; in the data active means inhibition mostly above about 28%, no sharp cut-off; inactive means mostly below about 43%
Cycloheximide cs = affects cycloheximide protein synthesis inhibition readout, counter-screen. cell reporter, cycloheximide protein synthesis inhibition counterscreen. max response, %. 12% of 300,000 active; in the data active means max response mostly above about 13%, no sharp cut-off; inactive means mostly below about 14%; further: read at 38.3 µM for the half of the compounds with a filed dose
Large screens that a line does not name were inactive. Most compounds without a hit are left out; they make up all but 20% or so of the library. Unless noted, the call rests on the fitted dose curve; in most records, active means well fitted inhibition curve with a large enough effect; inconclusive means small, poorly fitted or top-dose-only effect, or another doubt; inactive means no such curve, though single readings can be large or run the other way.

CS(=O)(=O)N(CC(=O)Nc1ccccc1-c1ccccc1)c1ccccc1	Pf growth 96h inconclusive
CC12CCC=CC1C(c1ccc(F)c(/C=C/c3ccccc3)c1)N(Cc1ccccc1)C2=O (configuration not stated)	none (no result: Pf growth 96h, HCMV inh, Pf growth 48h)
Clc1ccccc1CN(Cc1ccccc1)c1ncnc2nc[nH]c12	none (no result: Pf growth 96h)
CCOC(=O)c1ccc(NC(=S)NCc2ccco2)cc1	Shiga toxin inh 63.4
COc1ccc(F)cc1S(=O)(=O)NC1CCCC1	none (no result: Pf growth 96h, HCMV inh)
CCOc1ccc(/C=C/C2=CC(C)(C)NC(=S)N2)cc1	HCMV inh -93.8, Pf growth 48h inconclusive
NC(=S)N/N=C1\CCSc2ccc(Cl)cc21	Pf growth 96h inconclusive, HCMV inh -99
O=C(O)c1ccc(NCc2nc3ccccc3n2Cc2ccccc2)cc1	none
COc1ccc(/C=C/C(=O)Nc2cc(F)ccc2C)cc1S(=O)(=O)N1CCOCC1	Pf growth 96h inconclusive, Pf growth 48h 15µM
Cc1cc(C)cc(OCC(=O)Nc2ccc(-c3nc4ccccc4o3)cc2)c1	none (no result: Pf growth 96h, Pf growth 48h, Shiga toxin inh, Cycloheximide cs)
NC(=O)c1cnn(C2CCS(=O)(=O)C2)c1 (configuration not stated)	Pf growth 96h inconclusive
COc1cccc(OC)c1C(=O)Nc1nnc(C)s1	none (no result: Pf growth 96h, Pf growth 48h, Shiga toxin inh, Cycloheximide cs)
CCOc1ccc(CCNC(=O)CCNS(=O)(=O)c2ccc3c(c2)CCN3C(C)=O)cc1OCC	HCMV inh inconclusive, Pf growth 48h inconclusive
O=C(N/N=C/C(Cl)=C/c1ccccc1)c1ccccn1	Pf growth 96h inconclusive, Shiga toxin inh 75.8, Cycloheximide cs 32.5
CC(C)C(NC(=O)c1ccccc1F)C(=O)NCc1ccc(F)cc1 (configuration not stated)	none
O=C(Nc1c(C(=O)Nc2cccc(C(F)(F)F)c2)oc2ccccc12)c1cc(=O)c2ccccc2o1	none (no result: Pf growth 96h, Pf growth 48h, Shiga toxin inh, Cycloheximide cs)
Cc1cccc2cc(C(c3nnnn3Cc3ccc4c(c3)OCO4)N3CCCC3)c(=O)[nH]c12 (configuration not stated)	Pf growth 96h inconclusive, Pf growth 48h 7.4µM
CN1CCN(CC(=O)N(C)c2nc(-c3ccccc3)cs2)CC1	Shiga toxin inh 60.4, Cycloheximide cs 60.6
CC(C)Oc1ccc(S(=O)(=O)N2CCOCC2)cc1NC(=O)CN1C(=O)c2ccccc2C1=O	none (no result: Pf growth 96h, Pf growth 48h, Shiga toxin inh, Cycloheximide cs)
O=C(CCS(=O)(=O)c1cccs1)N1CCCC1	Shiga toxin inh 63, Cycloheximide cs 18
CN(CC(=O)Nc1ccc2c(c1)OCCO2)S(=O)(=O)c1ccc(Br)s1	Pf growth 96h 13µM, Cycloheximide cs 25 (no result: Pf growth 48h)
Cc1cc(C)nc(SCc2cn3c(C)cccc3n2)n1	none
O=C1CN(C(=O)COc2ccc(Cl)cc2)C(c2ccccc2)c2cc(Br)ccc2N1 (configuration not stated)	none (no result: Pf growth 96h, Pf growth 48h, Shiga toxin inh, Cycloheximide cs)
O=C(c1ccccc1)c1ccc2c(c1)OCCCO2	Shiga toxin inh 93, Cycloheximide cs 55
C[C@H]1CN=C(N(C)C)N1CCC1CCCC1	Pf growth 96h inconclusive, Pf growth 48h inconclusive (no result: Shiga toxin inh, Cycloheximide cs)
CCNC(=S)/N=C(/Nc1ccccc1)Nc1nc(C)cc(C)n1	Pf growth 96h inconclusive, Pf growth 48h inconclusive
CCOc1cc(S(=O)(=O)NCCCN2CCOCC2)ccc1F	Pf growth 96h inconclusive
O=C(O)c1ccccc1-c1ccc(/C=C2\SC(=O)N(c3ccccc3)C2=O)o1	Pf growth 96h inconclusive, Cycloheximide cs 14.8 (no result: Shiga toxin inh)
CC(=O)c1c(N2CCCC2)nc(=S)n(-c2ccccc2)c1C	Pf growth 96h inconclusive, HCMV inh -74 (no result: Pf growth 48h)
CSc1n[nH]c(NCc2ccccc2)n1	Shiga toxin inh 29 (no result: Pf growth 96h)
COc1ccc(NC(=O)c2cc(C3CCCCN3C(=O)c3ccc(Cl)cc3)on2)c(C)c1 (configuration not stated)	none (no result: Pf growth 96h, Pf growth 48h, Shiga toxin inh, Cycloheximide cs)
CC(=O)c1ccc(NC(=O)CSc2nnc(-c3ccco3)o2)cc1	Pf growth 96h inconclusive, Cycloheximide cs 17
COc1cccc(-c2nc3ccc(C(=O)N4CCCC(O)C4)cc3o2)c1 (configuration not stated)	Pf growth 96h 10.4µM, Shiga toxin inh 111.7, Cycloheximide cs 58.8
CC(C)n1nnnc1C1c2ccccc2C(=O)N1Cc1cccc(F)c1 (configuration not stated)	none (no result: Pf growth 96h, Pf growth 48h, Shiga toxin inh, Cycloheximide cs)
O=C(N/N=C/c1cccc(O)c1)c1ccc(COc2ccccc2Br)cc1	Pf growth 96h inconclusive
Cc1ccc(N(CC(=O)Nc2ccccc2-c2ccccc2)S(=O)(=O)c2ccccc2)c(C)c1	Pf growth 96h inconclusive, HCMV inh inconclusive, Pf growth 48h 11.7µM
Cc1ccc(CNC(=O)C2CCC(=O)N(CCc3ccc(Cl)cc3)C2)cc1 (configuration not stated)	Pf growth 96h 9.28µM, Shiga toxin inh 85.3, Cycloheximide cs 46.5
Cc1ccc(CN2C(=O)C(CC(C)C)Nc3ncnc(N4CCN(c5ccccn5)CC4)c32)cc1 (configuration not stated)	Pf growth 96h inconclusive, Pf growth 48h 9.3µM (no result: Shiga toxin inh, Cycloheximide cs)
O=C(NCc1ccco1)c1ccc(-c2cccc(Cl)c2)o1	Shiga toxin inh 71, Cycloheximide cs 52
